# According to PubChem BioAssay (NCATS):
# Inconclusive results are not listed. Where a call stands in place of a potency, no number is given. The source made the active and inactive calls. The call rests on the fitted dose curve; in most records, active means well fitted inhibition curve with a large enough effect; inconclusive means small, poorly fitted or top-dose-only effect; inactive means flat fitted curve, though single readings scatter.
# Tests used:
# Assay in all cases: qHTS profiling for inhibitors of Plasmodium falciparum proliferation (AID 504749); further: nearly all actives have a fitted effect of over 60% in size
# Settings in all cases: P. falciparum in erythrocytes, SYBR Green DNA, 72 h; series mostly up to 28.7 µM
# [1] = test system: CP260
# Method in brief: (§1)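 Each compound contacts P. falciparum-infected red blood cells for 72 h at 37 C; lysis buffer (Tris, EDTA, saponin, Triton X, SYBR Green I) is added and fluorescence measured next morning; values normalized to controls.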
# [2] = test system: CP262
# Method in brief: as §1
# [3] = test system: CP265
# Method in brief: as §1
# [4] = test system: CP266
# Method in brief: as §1
# [5] = test system: CP268
# Method in brief: as §1
# [6] = test system: CP269
# Method in brief: as §1
# [7] = test system: CP286
# Method in brief: as §1
# [8] = test system: CP291
# Method in brief: as §1
# [9] = test system: CP297
# Method in brief: as §1
# [10] = test system: CP305
# Method in brief: as §1
# Potency means the concentration at half of the fitted maximal effect.
SMILES,Potency [1],Potency [2],Potency [3],Potency [4],Potency [5],Potency [6],Potency [7],Potency [8],Potency [9],Potency [10]
CCN(CC)C(=O)c1cccnc1,inactive,inactive,inactive,inactive,inactive,inactive,inactive,inactive,inactive,inactive
O=C1c2ccccc2C(=O)C1c1ccc(F)cc1,inactive,inactive,inactive,inactive,inactive,inactive,inactive,inactive,inactive,inactive
C[C@H]1O[C@@H](O[C@H]2[C@@H](O)C[C@H](O[C@H]3[C@@H](O)C[C@H](O[C@H]4CC[C@@]5(C)[C@H](CC[C@@H]6[C@@H]5C[C@@H](O)[C@]5(C)[C@@H](C7=CC(=O)OC7)CC[C@]65O)C4)O[C@@H]3C)O[C@@H]2C)C[C@H](O)[C@@H]1O,inactive,inactive,inactive,inactive,inactive,inactive,inactive,inactive,inactive,inactive
FC(F)(F)C(F)(F)C(F)(F)C(F)(F)C(F)(F)F,inactive,inactive,inactive,inactive,inactive,inactive,inactive,inactive,inactive,inactive
CC(C)(C)c1ccc2c(S(=O)(=O)O)c(C(C)(C)C)ccc2c1,inactive,inactive,inactive,inactive,inactive,inactive,inactive,inactive,inactive,inactive
COC(=O)C(CN)c1c[nH]c2ccc(OC)cc12 (stereo not given),inactive,inactive,inactive,inactive,inactive,inactive,inactive,inactive,inactive,inactive
Cc1c(Cl)cccc1Nc1ncccc1C(=O)O,inactive,inactive,inactive,inactive,inactive,inactive,inactive,inactive,inactive,inactive
NCC[C@H](O)C(=O)N[C@@H]1C[C@H](N)[C@@H](O[C@H]2O[C@H](CN)CC[C@H]2N)[C@H](O)[C@H]1O[C@H]1O[C@H](CO)[C@@H](O)[C@H](N)[C@H]1O,inactive,inactive,inactive,inactive,inactive,inactive,inactive,inactive,inactive,inactive
C=C(C)C1CC=C(C)CC1 (stereo not given),inactive,inactive,inactive,inactive,inactive,inactive,inactive,inactive,inactive,inactive
O=C(O)[C@H]1CN(C/C=C/P(=O)(O)O)CCN1,inactive,inactive,inactive,inactive,inactive,inactive,inactive,inactive,inactive,inactive
Cc1ccc(S(=O)(=O)NCl)cc1,inactive,inactive,inactive,inactive,inactive,inactive,inactive,inactive,inactive,inactive
CCCCCCCCCCCCCC(=O)OCC(COP(=O)([O-])OCC[N+](C)(C)C)OC(=O)CCCCCCCCCCCCC (stereo not given),inactive,inactive,inactive,inactive,inactive,inactive,inactive,inactive,inactive,inactive
O=C(NNCS(=O)(=O)O)c1ccncc1,inactive,inactive,inactive,inactive,inactive,inactive,inactive,inactive,inactive,inactive
CC(=O)Nc1ccc(OC(C)=O)cc1,inactive,inactive,inactive,inactive,inactive,inactive,inactive,inactive,inactive,inactive
ClC(Cl)Cl,inactive,inactive,inactive,inactive,inactive,inactive,inactive,inactive,inactive,inactive
COc1ccccc1N1CCN(CCCC(=O)c2ccc(F)cc2)CC1,inactive,inactive,inactive,inactive,inactive,inactive,inactive,inactive,inactive,inactive
COc1cc(S(C)=O)ccc1-c1nc2ncccc2[nH]1 (stereo not given),inactive,inactive,inactive,inactive,inactive,inactive,inactive,inactive,inactive,inactive
c1ccc2c(c1)OCC(CN1CCCCC1)O2 (stereo not given),inactive,inactive,inactive,inactive,inactive,inactive,inactive,inactive,inactive,inactive
CN[C@@H]1[C@H](O[C@H]2[C@H](O[C@H]3[C@H](O)[C@@H](O)[C@H](N=C(N)N)[C@@H](O)[C@@H]3N=C(N)N)O[C@@H](C)[C@]2(O)C=O)O[C@@H](CO)[C@H](O)[C@H]1O,inactive,inactive,inactive,inactive,inactive,inactive,inactive,inactive,inactive,inactive
OB(O)O,inactive,inactive,inactive,inactive,inactive,inactive,inactive,inactive,inactive,inactive
CC(C)(COP(=O)(O)OP(=O)(O)OC[C@H]1O[C@@H](n2cnc3c(N)ncnc32)[C@H](O)[C@@H]1OP(=O)(O)O)C(O)C(=O)NCCC(=O)NCCS (stereo not given in full),inactive,inactive,inactive,inactive,inactive,inactive,inactive,inactive,inactive,inactive
O=C(O)CCC/C=C\C[C@@H]1[C@@H](/C=C/[C@@H](O)COc2cccc(C(F)(F)F)c2)[C@H](O)C[C@@H]1O,inactive,inactive,inactive,inactive,inactive,inactive,inactive,inactive,inactive,inactive
CC1(O)CCC(C(C)(C)O)CC1 (stereo not given),inactive,inactive,inactive,inactive,inactive,inactive,inactive,inactive,inactive,inactive
C[C@]12CC[C@@H]3c4ccc(OC(=O)c5ccccc5)cc4CC[C@H]3[C@@H]1CC[C@@H]2O,5.01 µM (active),inactive,inactive,inactive,inactive,inactive,12.6 µM (active),inactive,inactive,inactive
O=C(O)C1=C(CSc2nnnn2CS(=O)(=O)O)CS[C@@H]2[C@H](NC(=O)[C@H](O)c3ccccc3)C(=O)N12,inactive,inactive,inactive,inactive,inactive,inactive,inactive,inactive,inactive,inactive
O=C(O)Cc1cc(I)c(Oc2ccc(O)c(I)c2)c(I)c1,inactive,inactive,inactive,inactive,inactive,inactive,inactive,inactive,inactive,inactive
Cc1cc(C)c(NC(=O)C[C@H](CC(=O)O)c2cccc3ccccc23)c(C(=O)N2CCC3(CCCC3)CC2)c1,inactive,inactive,inactive,inactive,inactive,inactive,inactive,inactive,inactive,inactive
CN1C(=O)C[C@@H](C(=O)N[C@@H](Cc2cnc[nH]2)C(=O)N2CCC[C@H]2C(N)=O)NC1=O,inactive,inactive,inactive,inactive,inactive,inactive,inactive,inactive,inactive,inactive
CC(C)CCC[C@@H](C)[C@H]1CC[C@H]2[C@@H]3CC=C4C[C@@H](O)CC[C@]4(C)[C@H]3CC[C@]12C,inactive,inactive,inactive,inactive,inactive,inactive,inactive,inactive,inactive,inactive
